# GALR2 ag: GALR2 receptor agonists, primary screen, cell-based. GALR2-expressing cells, agonist activation read-out. activation, % (no concentration beside the values). 140,000 tested, 0.48% active; in the data active = activation above about 5%, passing the limit was not always enough;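 note: 0% = vehicle buffer wells and 100% = reference agonist at full effect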
# Smad3 inh: Smad3/FoxH1 peptide binding inhibitors, primary screen, biochemical, TR-FRET; Mothers against decapentaplegic homolog 3 (Homo sapiens), P84022; TR-FRET Smad3/Dy647-FoxH1 peptide binding, europium anti-His; inhibition, % at 25 µM; 88,000 tested, 0.29% active;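 active = compounds that reduce the energy-transfer binding signal between the protein and its labelled peptide by more than half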;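 note: 0% = Smad3 plus labelled peptide maximal FRET and 100% = peptide-only background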
# MT1-MMP txn act: MT1-MMP promoter reporter activation – cell-based, luciferase luminescence, primary screen | HT1080 MT1-MMP promoter luciferase reporter, overnight; stronger effect = higher value | AID 750, 2007 | 86,000 tested, 0.16% active | activation factor at 10 µM;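 active = activation factor of at least 2 for MT1-MMP transcription at 10 µM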
# S1P2 antag: human S1P2 receptor antagonists, primary screen, cell-based; Sphingosine 1-phosphate receptor 2 (Homo sapiens), O95136; cell-based S1P2 antagonist assay, inhibition at 5 uM; inhibition, % at 5 µM; 97,000 tested, 0.21% active; in the data active = inhibition above about 45%;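 note: CRE beta-lactamase reporter cells expressing human S1P2 stimulated with S1P; 0% = agonist at EC80 alone and 100% = agonist plus reference antagonist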
# Target sequence (O95136 whole entry, looked up): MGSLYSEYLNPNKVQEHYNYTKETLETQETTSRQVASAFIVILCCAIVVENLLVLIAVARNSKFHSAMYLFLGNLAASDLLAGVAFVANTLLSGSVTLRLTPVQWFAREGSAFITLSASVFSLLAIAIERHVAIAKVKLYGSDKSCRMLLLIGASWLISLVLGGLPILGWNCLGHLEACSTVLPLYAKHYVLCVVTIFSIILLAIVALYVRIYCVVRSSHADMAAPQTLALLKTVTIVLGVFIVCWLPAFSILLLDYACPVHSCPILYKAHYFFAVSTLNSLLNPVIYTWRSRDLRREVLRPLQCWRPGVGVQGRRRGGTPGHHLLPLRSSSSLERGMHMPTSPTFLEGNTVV
# S1P2 agonist: S1P2 receptor agonists, primary screen, cell-based | Sphingosine 1-phosphate receptor 2 (Homo sapiens), O95136 | S1P2-expressing cell line, agonist reporter read-out | activation, % at 4.5 µM | 97,000 tested, 0.46% active | AID 729, 2007; in the data active = activation above about 16%;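 note: 0% = vehicle low control and 100% = maximal reference agonist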
# GALR2 blocker: GALR2 antagonists in receptor-expressing cells, primary screen; Galanin receptor type 2 (Homo sapiens), O43603; 140,000 tested, 0.39% active; inhibition, % at 4 µM; antagonist mode;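 note: cells stimulated with galanin 1-16 at roughly its EC80; 0% = agonist challenge control and 100% = basal control without agonist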
# GALR2 blk conf: GALR2 antagonists, retest of hits, confirmation, cell-based. shares compounds with GALR2 blocker. GALR2-expressing cells, antagonist mode, inhibition. inhibition, % at 4 µM. 480 tested, 60% active;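 note: cells stimulated with galanin at about its EC80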
# BLA inhib ctr: inhibitors of NFAT-driven beta-lactamase reporter, confirmation, counter-screen for GALR2 antagonist project, CHO NFAT-bla cells, FRET readout | shares compounds with GALR2 blocker | thapsigargin-stimulated | inhibition, % at 4.2 µM | 480 tested, 36% active | AID 867, 2007;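 active = inhibition above the mean inhibition across tested compounds plus 3 SD, cut at about 27% in these data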;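 note: 0% = 500 nM thapsigargin stimulated wells and 100% = unstimulated BSA only wells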
# Numbers without * were called inactive; . = no result shown. Hits are enriched below; roughly 1.4% of the tested compounds scored in any of these assays. Cut-off read from the data, not from the text of the source, unless noted: active = inhibition above about 27%; inactive = the rest.
SMILES,GALR2 ag,Smad3 inh,MT1-MMP txn act,S1P2 antag,S1P2 agonist,GALR2 blocker,GALR2 blk conf,BLA inhib ctr
N=C(c1ccc2ccccc2c1)c1ccccc1Cc1ccccc1,.,3.7,.,.,.,.,.,.
CCN(CC)c1ccc(C(=O)N/N=C(\C)c2ccc(O)cc2)cc1,-3.2,.,.,.,.,30.3*,23.5,7.0
C=CCN1C(=O)N/C(=C/c2ccc(N3CCOCC3)o2)C1=O,1.2,.,.,.,.,37.9*,14.0,12.9
O=C1Nc2ccccc2/C1=N\c1sc2c(c1C(=O)Nc1ccccc1)CCCC2,-4.3,-8.1,1.2,-1.7,-8.1,28.7*,4.7,-4.8
O=C(O)CNC(=O)c1ccccc1O,.,-4.2,.,.,.,.,.,.
S=C1SCN(C2CCCCCCCCCCC2)CN1C1CCCCCCCCCCC1,.,8.8,.,.,.,.,.,.
OCCCNCc1ccncc1,.,1.0,.,.,.,.,.,.
CC(C)c1nnc(NC(=O)CCC(=O)NCC2CCCO2)s1 (centres undefined),-0.4,-1.0,1.2,5.4,-11.0,8.0,.,.
O=C(Nc1ccc([N+](=O)[O-])cc1)Nc1nc(-c2ccc(Cl)s2)cs1,1.2,.,.,.,.,32.1*,37.7*,19.5
O=C(O)[C@@H]1[C@H](C(=O)NCc2ccccn2)[C@@H]2C=C[C@H]1O2,.,-2.2,.,.,.,.,.,.
Nc1nccc(Nc2ccc(S(N)(=O)=O)cc2)n1,.,3.6,.,.,.,.,.,.
CS(=O)(=O)c1nc(-c2ccco2)cc(C(F)(F)F)n1,2.9,.,1.3,23.8,-8.4,27.0*,52.9*,43.5*
Cc1ccc(N=Cc2sc(O)c3ccccc23)cc1,-1.9,.,.,38.1,-8.0,27.8*,32.4*,31.5*
O=C(NC(Nc1nc2ccc([N+](=O)[O-])cc2s1)(C(F)(F)F)C(F)(F)F)c1ccccc1Cl,-2.5,.,.,.,.,96.5*,94.2*,91.0*
CN(C)CCCNS(=O)(=O)c1cc(Cl)ccc1Cl,-1.8,-0.7,1.1,12.2,-3.5,-4.6,.,.
O=C1N/C(=C/c2ccc(N3CCOCC3)o2)C(=O)N1c1ccccc1,-0.4,.,.,.,.,54.7*,11.0,13.8
CC1CCCCC1NC(=O)COC(=O)c1c2c(nc3ccccc13)/C(=C/c1ccco1)CC2 (centres undefined),4.8,.,.,.,.,60.3*,36.6*,47.9*
COc1ccc(OC)c(NC(=O)C2CCCN(S(=O)(=O)c3cccc4nsnc34)C2)c1 (centres undefined),-1.5,-4.4,1.3,8.9,-5.2,8.5,.,.
Clc1ccc(CSc2ncnc3c2ncn3[C@@H]2CCCCO2)cc1,.,-0.1,.,.,.,.,.,.
CCCN(CCC)CC(O)Cn1cc(/C=C/C(=O)c2cccs2)c2ccccc21 (centres undefined),0.9,.,.,.,.,53.0*,31.9*,44.0*
C[C@H]1CCCC2(CC[N+](C)(CCC[N+](C)(C)C)CC2)C1 (some centres undefined),.,14.5,.,.,.,.,.,.
CCCOc1ncnc2c1[nH]c1ccccc12,-1.5,.,.,0.8,-11.7,28.7*,27.7*,0.7
O=S(=O)(N1CCCCC1)n1nnc2ccccc21,-0.1,-0.2,1.3,-4.8,-4.2,8.5,.,.
CN(C)CCCN1C(=O)c2cccc3c([N+](=O)[O-])ccc(c23)C1=O,0.8,.,.,.,.,56.4*,47.8*,30.6*
O=C(O)CC[C@@H](C(=O)O)N1C(=O)[C@@H]2[C@@H]3CC[C@@H](C3)[C@@H]2C1=O,.,-0.5,.,.,.,.,.,.
CC(C)N(CC(=O)O)CC(=O)O,.,1.0,.,.,.,.,.,.
O=C(CCl)N(c1ccccc1)c1c[nH]c2ccccc12,-2.9,-1.3,0.2,27.4,-8.2,36.9*,38.2*,18.4
CC(C)CN(CC(C)C)C(=O)Cc1coc2ccc3ccccc3c12,-0.8,-4.7,1.2,-7.2,-4.9,0.3,.,.
O=C(OCCN1C(=O)c2cccc3c(N4CCOCC4)ccc(c23)C1=O)c1ccccc1Cl,-0.6,.,.,.,.,33.2*,33.5*,45.7*
COc1cccc2c1C(=N)c1c(O)c3c(c(O)c1C2=O)C[C@](O)(C(C)=O)C[C@@H]3O[C@@H]1C[C@H](N)[C@@H](O)[C@H](C)O1,.,8.5,.,.,.,.,.,.

# High-throughput results as filed in PubChem.
